Test results as given in the supplement of paper PMC9177965.
Where “and” joins values, the source holds several entries; their conditions need not be identical. Equal values may be shown once.

Tested on: HT29 RNF43 G659fs (RNF43 659mut, CRISPR-edited)
Assay: cell viability activity relative to DMSO (negative = inhibition); higher = more viable cells (less growth inhibition)
Conditions: 5 µM; 96 h
Experimental: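 Broad Repurposing Library primary screen at a single dose of 5 uM. HT29 sg-Ctrl and HT29 RNF43 G659fs CRISPR-edited isogenic cells were seeded at 2500 cells/well in 384-well plates in duplicate and treated for 96 h. Viability was read by CellTiter-Glo and reported as % activity relative to DMSO, with MG132 as the positive control (negative = growth inhibition).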

| SMILES | cell viability activity |
| --- | --- |
| CC(=O)O[C@@]12CO[C@@H]1C[C@H](O)[C@@]1(C)C(=O)[C@H](O)C3=C(C)[C@@H](O)C[C@@](O)([C@@H](OC(=O)c4ccccc4)[C@H]21)C3(C)C | -37.1% |
| C[C@H]1CCC/C=C/[C@@H]2C[C@H](O)C[C@H]2[C@H](O)/C=C/C(=O)O1 | -99.3% and -97.5% |
| C[C@@H]1CC[C@@]2(OC1)O[C@H]1C[C@H]3[C@@H]4CC=C5C[C@@H](O[C@@H]6O[C@H](CO)[C@@H](O[C@@H]7O[C@@H](C)[C@H](O)[C@@H](O)[C@H]7O)[C@H](O)[C@H]6O[C@@H]6O[C@@H](C)[C@H](O)[C@@H](O)[C@H]6O)CC[C@]5(C)[C@H]4CC[C@]3(C)[C@H]1[C@@H]2C | -25.8% |
| Clc1cccc(SC2CCNCC2)n1 | -56.2% |
| C=C(C)[C@H]1Cc2c(ccc3c2O[C@@H]2COc4cc(OC)c(OC)cc4[C@@H]2C3=O)O1 | -61.5% |
| Cc1sc2c(c1C)C(c1ccc(Cl)cc1)=N[C@@H](CC(=O)Nc1ccc(O)cc1)c1nnc(C)n1-2 | -56.2% |
| O=C1/C(=C/c2ccccc2)C[C@@]2(O)C3Cc4ccc(O)c5c4[C@@]2(CCN3CC2CC2)[C@H]1O5 | -81.4% |
| CC(C)(C)c1cc(C=C(C#N)C#N)cc(C(C)(C)C)c1O | -79.1% |
| CC[C@@H]1/C=C/C=C/C[C@H](C)[C@H](O)[C@](C)(O)C(=O)[C@H](C)[C@@H](O)[C@H](C)C(=O)[C@H](C)[C@@H](O)[C@H](C)/C=C/C(=O)O[C@H]2[C@@H](C)[C@@H](CC1)O[C@@]1(CC[C@@H](C)[C@@H](C[C@H](C)O)O1)[C@@H]2C | -38.4% |
| CC[C@@H](C(=O)[C@@H](C)[C@@H](O)[C@H](C)[C@@H]1O[C@@H]([C@@H](CC)C(=O)O)CC[C@@H]1C)[C@H]1O[C@]2(C=C[C@@H](O)[C@]3(CC[C@@](C)([C@H]4CC[C@](O)(CC)[C@H](C)O4)O3)O2)[C@H](C)C[C@@H]1C | -79.3% |
| COc1ccc(CCN2CCC(Nc3nc4ccccc4n3Cc3ccc(F)cc3)CC2)cc1 | -23.2% |
| C[C@]12O[C@H](C[C@]1(O)CO)n1c3ccccc3c3c4c(c5c6ccccc6n2c5c31)CNC4=O | -88.5% |
| CN1CCN(c2cccc3[nH]c(=O)oc23)CC1 | -64.6% |
| CC(C)[C@]12O[C@H]1[C@@H]1O[C@]13[C@]1(O[C@H]1C[C@H]1C4=C(CC[C@@]13C)C(=O)OC4)[C@@H]2O | -90.2% and -88.7% |
| C[C@]12CC[C@H](O)C[C@H]1CC[C@@H]1[C@@H]2CC[C@]2(C)[C@@H](C3=CC(=O)OC3)CC[C@]12O | -87.2% |
| c1ccc2c(c1)[I+]c1ccccc1-2 | -61.9% |
| C[C@@H]1O[C@@H](O[C@H]2C[C@@H](O)[C@]3(CO)[C@H]4[C@H](O)C[C@]5(C)[C@@H](C6=CC(=O)OC6)CC[C@]5(O)[C@@H]4CC[C@]3(O)C2)[C@H](O)[C@H](O)[C@H]1O | -90.4% and -90% |
| Cc1sc2c(c1C)C(c1ccc(Cl)cc1)=N[C@@H](CC(=O)OC(C)(C)C)c1nnc(C)n1-2 | -60.2% |
| COc1cccc2c1C(=O)c1c(O)c3c(c(O)c1C2=O)C[C@@](O)(C(=O)CO)C[C@@H]3O[C@H]1C[C@H](N2CCO[C@H](OC)C2)[C@H](O)[C@H](C)O1 | -96.6% |
| CN(C)C(=S)SSC(=S)N(C)C | -72.8% |

| SMILES | cell viability activity |
| --- | --- |
| Oc1cc(Cl)ccc1Oc1ccc(Cl)cc1Cl | -89.3% |
| COc1ccc(C[C@H]2NC[C@H](O)[C@H]2OC(C)=O)cc1 | -91.2% |
| C/C(=C\c1csc(C)n1)[C@@H]1C[C@@H]2O[C@@H]2CCC[C@H](C)[C@H](O)[C@@H](C)C(=O)C(C)(C)[C@@H](O)CC(=O)O1 | -69% |
| COC(=O)C[C@](O)(CCC(C)(C)O)C(=O)O[C@@H]1C(OC)=C[C@]23CCCN2CCc2cc4c(cc2[C@H]13)OCO4 | -89.5% |
| O=C1C=C2C=C[C@@H]3C[C@@]2(O1)[C@H]1CCCCN31 | -29.8% |
| C[C@@]1(CO)[C@H](O)CC[C@@]2(C)[C@H]1CC[C@H]1C[C@@H]3C[C@@]12CC[C@]3(O)CO | -31.8% |
| C[C@]12CC[C@H](O)C[C@H]1CC[C@@H]1[C@@H]2C[C@@H](O)[C@]2(C)[C@@H](C3=CC(=O)OC3)CC[C@]12O | -78.8% |
| Cn1c(COP(=O)(NCCBr)NCCBr)cnc1[N+](=O)[O-] | -53.2% |
| CCCCCCCCCCCCCCCC[n+]1ccccc1 | -92.7% |
| CC[C@H]1CN2CCc3cc(OC)c(OC)cc3[C@@H]2C[C@@H]1C[C@H]1NCCc2cc(OC)c(OC)cc21 | -93.8% and -97.5% |
| NC(=O)c1cn([C@@H]2O[C@H](CO)[C@@H](O)[C@H]2O)c2ncnc(N)c12 | -95.1% |
| Oc1cccc2cccnc12 | -48.9% |
| C/C(=C\c1csc(C)n1)[C@@H]1C[C@@H]2O[C@]2(C)CCC[C@H](C)[C@H](O)[C@@H](C)C(=O)C(C)(C)[C@@H](O)CC(=O)O1 | -51.7% |
| CCNC(=O)C[C@@H]1N=C(c2ccc(Cl)cc2)c2cc(OC)ccc2-n2c(C)nnc21 | -56.9% |
| O=Cc1cn(Cc2ccc(Cl)cc2)c2ccccc12 | -38.7% |
| CO[C@H]1C[C@H](O[C@H]2CC[C@@]3(C)[C@H](CC[C@@H]4[C@@H]3CC[C@]3(C)[C@@H](C5=CC(=O)OC5)[C@@H](OC(C)=O)C[C@]43O)C2)O[C@@H](C)[C@@H]1O | -84.3% |
| C[C@]12CC[C@H]3[C@@H](CC[C@]4(O)C[C@@H](O)CC[C@]34C=O)[C@@]1(O)CC[C@@H]2C1=CC(=O)OC1 | -81.8% |
| O=[N+]([O-])C=Cc1ccc2c(c1)OCO2 | -25.8% |
| N#Cc1cn([C@@H]2O[C@H](CO)[C@@H](O)[C@H]2O)c2ncnc(N)c12 | -94.2% |
| C=C1[C@@H](C)[C@H]2[C@H](Cc3ccccc3)NC(=O)[C@]23OC(=O)/C=C/[C@H](O)CCC[C@@H](C)C/C=C/[C@H]3[C@@H]1O | -28.2% |
